Test [1] has as its target Cellular tumor antigen p53 (Homo sapiens) (UniProt P04637). In words: Primary qHTS for small molecule compounds that upregulate eGFP-tagged delta133p53alpha (in N-terminal) cells. (AID 2060322). Further: nearly all actives have a fitted effect of over 75% in size. Further: potency means the concentration at half of the fitted maximal effect.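 On activation: 0% = DMSO vehicle and 100% = reference activator.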 The settings on record: NCI-H358 eGFP-delta133p53alpha fluorescence, 24 h; activation: active compounds read high. In a few lines:
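NCI-H358 cells pre-induced 24 h with 10 ng/ml doxycycline to express N-terminal eGFP-delta133p53alpha, then dosed 24 h at 37C without doxycycline; fixed, Hoechst-stained, GFP intensity by laser scanning cytometry, normalized to DMSO (0%) and 57.5 uM 5-azacytidine (100%).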
(In qHTS, concentration-response curves come from the screen itself.)

Test [2] deals with Aldehyde dehydrogenase, mitochondrial (Homo sapiens) (UniProt P05091). In words: qHTS for Inhibitors of the Aldehyde Dehydrogenase Family (ALDH2) Primary screen (AID 2061308).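 Further: plate controls were vehicle for no effect and reference inhibitor for full effect; nearly all actives have a fitted effect of over 55% in size.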 The note with it: ALDH2 enzyme inhibition qHTS, 1536-well; series mostly up to 56 µM.
Test [3] has as its target Retinaldehyde dehydrogenase 3 (Homo sapiens) (UniProt P47895). Description: qHTS for Inhibitors of the Aldehyde Dehydrogenase Family (ALDH1A3) Primary screen (AID 2061315).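 Further: plate controls were DMSO vehicle for no effect and reference inhibitor for full effect.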 The note with it: ALDH inhibition qHTS; series mostly up to 56 µM.

Structures are written as SMILES. Values joined by “and” are separate entries in the source; they are usually repeats but may differ in a detail not shown here. Identical values can stand only once. Records with an inconclusive call do not appear. Unmarked numbers belong to inactive results. Active and inactive are the calls of the source. The call rests on the fitted dose curve; in most records, active means well fitted curve in the direction sought with a large enough effect; inconclusive means small, poorly fitted or top-dose-only effect, or another doubt; inactive means no such curve, though single readings can be large; an effect the other way counts as inactive or inconclusive. Peptide text beside a SMILES is read from it.

Cellular tumor antigen p53 (Homo sapiens), sequence (P04637 whole entry, looked up): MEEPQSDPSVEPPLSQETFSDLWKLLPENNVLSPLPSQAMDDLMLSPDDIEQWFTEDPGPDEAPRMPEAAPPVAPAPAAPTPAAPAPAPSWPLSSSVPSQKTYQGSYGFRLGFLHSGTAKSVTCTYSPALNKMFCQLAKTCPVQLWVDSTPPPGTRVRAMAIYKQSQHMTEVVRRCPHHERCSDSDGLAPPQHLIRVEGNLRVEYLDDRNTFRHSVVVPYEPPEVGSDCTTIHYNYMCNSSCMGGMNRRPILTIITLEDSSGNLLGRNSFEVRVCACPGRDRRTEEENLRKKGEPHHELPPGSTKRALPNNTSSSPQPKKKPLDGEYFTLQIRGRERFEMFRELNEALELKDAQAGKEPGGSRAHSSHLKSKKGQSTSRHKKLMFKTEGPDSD

Regarding `C=C1[C@H](OC(C)=O)[C@H]2[C@@H](OC(C)=O)C(C)C[C@]2(OC(C)=O)C(=O)[C@H](C)/C=C/C(C)(C)C(=O)[C@H](OC(=O)C(C)C)[C@H]1OC(C)=O` (some centres not stated), the activation in test [1] is -13.7%. The Potency result in test [2] and in test [3] was “inactive” throughout.
With `C[C@@]1(O)[C@H](O)[C@@H](CO)O[C@H]1n1cnc2c(=O)[nH]c(N)nc21`, the activation in test [1] is -12.3%. Also, the Potency result in test [2] and in test [3] was “inactive” in each case.
`CC(C)=CCC[C@](C)(O)[C@H]1CC[C@]2(C)[C@@H]1[C@H](O)CC1[C@@]3(C)CC[C@H](O)C(C)(C)C3[C@@H](O[C@@H]3O[C@H](CO)[C@@H](O)[C@H](O)[C@H]3O[C@@H]3OC[C@@H](O)[C@H](O)[C@H]3O)C[C@]12C` (some centres not stated): in test [1], the activation is -16.8%. Besides, the Potency entry in test [2] and in test [3] was “inactive” in each case.
Regarding `CC(C)(OC1OC(CO)C(O)C(O)C1O)C1CCC(O)(CO)C2CC(O)C(C)(O)C2C1` (configuration not stated), in test [1], the activation is -19.6%. Further, the Potency entry in test [2] and in test [3] was “inactive” in each case.
`C=C1[C@@H](C2=CC(=O)OC2)CC[C@@]2(O)[C@@H]1CC1[C@H]2CC[C@@H]2C[C@@H](O[C@H]3O[C@@H](C)[C@@H](O[C@@H]4O[C@H](CO[C@@H]5O[C@H](CO)[C@@H](O)[C@H](O)[C@H]5O)[C@@H](O)[C@H](O)[C@H]4O)[C@H](OC)[C@H]3O)CC[C@]12C` (some centres not stated): the activation in test [1] was 7.14%. Moreover, the Potency result in test [2] and in test [3] was “inactive” each time.
Turning to `CCCn1cc2c(nc(NC(=O)Nc3ccc(OC)cc3)n3nc(-c4ccco4)nc23)n1`, the activation in test [1] was 9.07%. For the same molecule, the Potency result in test [2] and in test [3] was “inactive” in each case.
For the molecule `C=C1C(O)CC2C(C(=O)O)=COC(O[C@@H]3O[C@H](COC(=O)/C=C/c4ccc(O)cc4)[C@@H](O)[C@H](O)[C@H]3O)C12` (some centres not stated), the activation in test [1] is -6.87%. The Potency result in test [2] and in test [3] was “inactive” in each case.
With `CC(=O)O[C@@H]1[C@H]2[C@@H](OC(=O)c3ccccc3)[C@@H](C)C[C@]2(O)[C@H](OC(C)=O)[C@@]2(C)[C@@H]3CC(C)(C)C(=O)[C@]3(OC(C)=O)C[C@@]12C`, the activation in test [1] is -15.2%. Moreover, the Potency result in test [2] and in test [3] was “inactive” each time.
Turning to `CC(=O)O[C@@H]1[C@@H](O)[C@H](C)O[C@@H](O[C@H]2[C@@H]3C=CO[C@@H](O[C@@H]4O[C@H](CO)[C@@H](O)[C@H](O)[C@H]4OC(C)=O)[C@@H]3[C@@]3(CO)O[C@@H]23)[C@@H]1OC(=O)/C=C/c1ccc(O)cc1`, the activation in test [1] is -17.6%. For the same molecule, the Potency result in test [2] and in test [3] was “inactive” in each case.
As to `COc1c(N2CC3CCCNC3C2)c(F)cc2c(=O)c(C(=O)O)cn(C3CC3)c12` (configuration not stated), in test [1], the activation is 3.34%. The Potency result in test [2] and in test [3] was “inactive” in each case.
For the molecule `COc1ccc(CC(=O)NCc2ccccc2-c2ccccc2C(=O)NCCc2cccnc2)cc1`, the activation in test [1] was 0.955%. Also, the Potency entry in test [2] and in test [3] was “inactive” in each case.
Consider `CNS(=O)(=O)c1ccccc1Nc1nc(Nc2ccc(N3CCN(C)CC3)cc2OC)ncc1Cl`, for which, in test [1], the Potency is 21.3 µM (active). Further, the Potency result in test [2] and in test [3] was “inactive” each time.
For the molecule `CC(C)C1NC(=O)CNC(=O)C2CCCN2C(=O)C(Cc2c[nH]c3ccccc23)NC(=O)CNC(=O)C(Cc2ccc(O)cc2)NC(=O)CNC1=O` (configuration not stated) (cyclo(GVGYGWP); configuration not given here), the activation in test [1] was -6.25%. Further, the Potency entry in test [2] and in test [3] was “inactive” throughout.
For the molecule `CCOP(=O)(Cc1ccc(C(=O)Nc2ccc(Br)cc2C#N)cc1)OCC`, the activation in test [1] is 2.33%. Besides, the Potency result in test [2] and in test [3] was “inactive” each time.
As for `CC1OC(OC2C(OC3C(O[C@H]4CC[C@@]5(C)C(CC[C@]6(C)C5C(=O)C=C5C7CC(C)(C)CC(O)[C@]7(C)CC[C@]56C)C4(C)C)OC(C(=O)O)C(O)C3O)OCC(O)C2O)C(O)C(O)C1O` (some centres not stated), the activation in test [1] was 2.29%. The Potency entry in test [2] and in test [3] was “inactive” throughout.
In the case of `CNC(=O)c1ccccc1Sc1ccc2c(/C=C/c3ccccn3)n[nH]c2c1`, the activation in test [1] is -18.6% and -9.82%. Besides, the Potency result in test [2] and in test [3] was “inactive” throughout.
`CC(=O)OC[C@@]12C(=O)C[C@@H](C)[C@]3(C[C@@H](c4ccoc4)OC3=O)[C@H]1CC[C@H](OC(C)=O)[C@]21CO1`: in test [1], the activation is 27.5%. The Potency result in test [2] and in test [3] was “inactive” each time.
Regarding `CC1CCC2(C(=O)O)CCC3(C)C(=CCC4C5(C)C[C@@H](O)[C@@H](O)C(C)(CO)C5CCC43C)C2C1(C)O` (some centres not stated), the activation in test [1] is 11.6%. In addition, the Potency entry in test [2] and in test [3] was “inactive” in each case.
With `Cc1cccc(S(=O)(=O)N2CCC[C@@H]2CCN2CCC(C)CC2)c1`, the activation in test [1] was 0%. Moreover, the Potency entry in test [2] and in test [3] was “inactive” each time.
As for `CC(C)(O)C1CC(=O)C2(C)C(CCC3(C)C(c4ccoc4)OC(=O)C4OC432)C12CCC(=O)OC2` (configuration not stated), the activation in test [1] was -3.57%. The Potency entry in test [2] and in test [3] was “inactive” throughout.
For the molecule `CC(=O)OC/C(=C/C(=O)O)CC[C@@H]1C(C)=CC(=O)[C@@H]2C(C)(C)CCC[C@@]12C`, the activation in test [1] is -23.7%. In addition, the Potency entry in test [2] and in test [3] was “inactive” throughout.
Consider `C=CC1(C)CC(O)C(C(=C)C(=O)OC)C(O)C1C(=C)CO` (configuration not stated), for which the activation in test [1] is -14.5%. In addition, the Potency entry in test [2] and in test [3] was “inactive” in each case.
Take `COc1ccc(CN2C(=O)C(=O)c3cc(S(=O)(=O)N4CCC[C@H]4COc4cccnc4)ccc32)cc1`: the activation in test [1] is 19.7%. Moreover, the Potency entry in test [2] and in test [3] was “inactive” each time.
In the case of `C[C@@H]1O[C@@H](O[C@H]2[C@H](O[C@H]3[C@H](O[C@H]4CC[C@@]5(C)C(CC[C@]6(C)C5CC=C5[C@@H]7CC(C)(C)C[C@@H](O)[C@]7(C)CC[C@]56C)C4(C)C)O[C@H](C(=O)O)[C@@H](O)[C@@H]3O)O[C@H](C(=O)O)[C@H](O)[C@@H]2O)[C@H](O)[C@H](O)[C@H]1O` (some centres not stated), the activation in test [1] is -16.8%. Also, the Potency entry in test [2] and in test [3] was “inactive” each time.

(Values after PubChem BioAssay (NCATS).)
